From PubChem BioAssay (NCI)
This is part of a sample that, as a whole, favours compounds with a hit. Of some 83,000 tested, about 20% had one in any assay.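 Each cell line was grown in a 96-well plate and treated with one concentration of compound for 48 hours. Values below 10 were considered active.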 Unmarked numbers belong to inactive results. The source made the active and inactive calls.

What was measured:
Assay in all cases: NCI-60 one-dose screen, 48 h (100 = growth as untreated, 0 = no growth, -100 = all killed)
Conditions in all cases: 10 µM unless noted
HCT-15 colon = test system: HCT-15 colon
HT29 colon = test system: HT29 colon
SNB-75 CNS = test system: SNB-75 CNS
SNB-19 CNS = test system: SNB-19 CNS
U251 CNS = test system: U251 CNS
PC-3 prostate = test system: PC-3 prostate
SK-MEL-5 melanoma = test system: SK-MEL-5 melanoma
UACC-62 melanoma = test system: UACC-62 melanoma
LOX IMVI melanoma = test system: LOX IMVI melanoma
SK-MEL-28 melanoma = test system: SK-MEL-28 melanoma
SK-MEL-2 melanoma = test system: SK-MEL-2 melanoma
EKVX NSCLC = test system: EKVX NSCLC
SN12C renal = test system: SN12C renal
UO-31 renal = test system: UO-31 renal
TK-10 renal = test system: TK-10 renal
ACHN renal = test system: ACHN renal
CAKI-1 renal = test system: CAKI-1 renal
A498 renal = test system: A498 renal
CCRF-CEM leukemia = test system: CCRF-CEM leukemia
MOLT-4 leukemia = test system: MOLT-4 leukemia

| Structure (SMILES) | growth (HCT-15 colon) | growth (HT29 colon) | growth (SNB-75 CNS) | growth (SNB-19 CNS) | growth (U251 CNS) | growth (PC-3 prostate) | growth (SK-MEL-5 melanoma) [%] | growth (UACC-62 melanoma) | growth (LOX IMVI melanoma) | growth (SK-MEL-28 melanoma) [%] | growth (SK-MEL-2 melanoma) [%] | growth (EKVX NSCLC) | growth (SN12C renal) | growth (UO-31 renal) | growth (TK-10 renal) | growth (ACHN renal) | growth (CAKI-1 renal) | growth (A498 renal) | growth (CCRF-CEM leukemia) | growth (MOLT-4 leukemia) |
| --- | --- | --- | --- | --- | --- | --- | --- | --- | --- | --- | --- | --- | --- | --- | --- | --- | --- | --- | --- | --- |
| O=C(/C=C\c1ccc(O)c(O)c1)c1ccccc1O | 46% | 90.8% | 76.9% | 81.4% | 69% | 76.7% | 77.2 | 72.6% | 75.1% | 94.9 | 125 | 73.3% | 71.9% | 49.6% | 88.7% | 78.3% | 8.01% (active) | 98.9% | 14.7% | 49.1% |
| CCCCCN(CCCCC)CC(O)c1c(Cl)ccc2ccccc12 (stereo not given) | 55.8% | 31.4% | 92% | 92.3% | 80.3% | 75.2% | 72.8 | 59.7% | 71.6% | 97.3 | 93.4 | 62.5% | 70.2% | 37.2% | 98.1% | 54.7% | 60% | 68.3% | 67.2% | 54% |
| Nc1nc(N)c2c(n1)NC(c1cccc(Nc3ccnc4cc(C(F)(F)F)ccc34)c1)CC(c1ccc(Cl)cc1)=N2 (stereo not given) | 20.3% | 10.6% | 47.9% | 62.8% | 36.7% | 32.4% | 47.2 | 76.3% | 37.5% | 80.7 | 42.7 | 50.8% | 63.9% | 62.7% | 87.4% | 72.7% | 45.5% | 82% | 19.2% | 7.52% (active) |
| CCOC(=O)C1=CCC(n2cc(F)c(=O)[nH]c2=O)O1 (stereo not given) | 104% | 105% | 121% | 108% | 95.6% | 102% | 104 | 108% | 94.7% | 114 | 103 | 118% | 104% | 87.8% | 110% | 103% | 102% | 99.9% | 97.4% | 92.9% |
| O=C(Nc1ncc(Cc2ccc(Cl)cc2)s1)C1=NCCCCN1 | 98.9% | 102% | 102% | 106% | 106% | 101% | 99.8 | 97.7% | 98.7% | 108 | 110 | 106% | 106% | 84.3% | 108% | 109% | 90.5% | 112% | 101% | 99.4% |
| CN1C(=O)N(C)C2C1NN=c1s/c(=C\c3ccccc3F)c(=O)n12 (stereo not given) | 13.3% | 2.25% (active) | -4.89% (active) | 24.1% | 14.5% | 27.4% | 16.7 | 21% | 20.6% | 47.1 | 42.5 | 48.3% | 26% | 42.6% | 63.1% | 36.8% | 31.4% | 1.45% (active) | 11% | 15.8% |
| FC(F)(F)c1cc(N2CCCCC2)nc(NCCCNc2ccnc3cc(Cl)ccc23)n1 | 53.2% | 26.8% | 71.9% | 82.2% | 67.4% | 45.4% | 27.1 | 61.9% | 65.8% | 76.7 | 64.9 | 48.3% | 69.1% | 46.8% | 63.6% | 65.8% | 60.7% | 47.8% | 54% | 40% |
| COc1cc(CNC(=O)CCCC/C=C/C(C)C)ccc1OCc1cn(-c2ccc(C(F)(F)F)cc2)nn1 | 59.7% | 79% | 49.7% | 76.1% | 46.7% | 62.2% | 97.1 | 84.3% | 60.3% | 107 | 95.1 | 88.3% | 20.5% | 70.5% | 92.8% | 90.2% | 80.4% | 85.8% | 68.8% | 80.3% |
| CCOC(=O)C1=C(c2ccccc2)N=C2N(c3ccccc3)N=C(C(C)=O)N2C1c1ccc(Br)cc1 (stereo not given) | 92.2% | 85.1% | 85.8% | 88.7% | 98% | 77.6% | 94 | 72.4% | 95.4% | 99.9 | 90.3 | 93.9% | 90% | 72.7% | 109% | 93.3% | 87.1% | 42.9% | 87.7% | 93.6% |
| CCCn1cnc2c(c1=N)C(c1ccc(Cl)cc1)c1sc3c(F)cccc3c1O2 (stereo not given) | 40.9% | 20.8% | 90.2% | 87.5% | 59.8% | 65.8% | 63.7 | 85.4% | 82.3% | 80.1 | 103 | 80% | 69.3% | 50.5% | 102% | 84.1% | 70.6% | 94.7% | 64.4% | 56.7% |
| CCOC(=O)/C(=C\c1ccccc1Cl)P(=O)(OCC)OCC | 34.4% | 34.7% | 51% | 84.8% | 66.3% | 45.8% | 79.5 | 56.7% | 0.286% (active) | 65.2 | 68.1 | 73.1% | 68% | 53.9% | 75.5% | 52.8% | 75% | 103% | 19.5% | 25.1% |
| COc1ccc(N2C(=O)/C(=C/C(Cl)=C/c3ccc([N+](=O)[O-])cc3)SC2=S)cc1 | -24.1% (active) | -20.9% (active) | -33.8% (active) | 2.68% (active) | -83.1% (active) | 2.17% (active) | 29.3 | -25.2% (active) | -86.2% (active) | 13.7 | 37.4 | -3.04% (active) | -3.33% (active) | -97.7% (active) | -26.7% (active) | -68% (active) | 0.845% (active) | 63.2% | 0.216% (active) | 2.36% (active) |
| O=C(Oc1ccccc1)c1cc(O)c(O)c(O)c1 | 39.8% | 85.7% | 79.5% | 65.2% | 54.8% | 70.4% | 58.4 | 31.3% | 59.3% | 89.9 | 125 | 52.2% | 66.1% | 53.8% | 81% | 62.6% | 33.6% | 87.3% | 26.6% | 62.5% |
| C#C[C@]1(O)CC[C@H]2[C@@H]3CC=C4c5sc(-c6ccccc6)nc5CC[C@]4(C)[C@H]3CC[C@@]21C | 52.3% | 74.2% | 63.6% | 88% | 69.8% | 65.7% | 97.4 | 91.6% | 74.9% | 61.2 | 92 | 92.8% | 88.2% | 77% | 126% | 85.6% | 55.2% | 91% | 67.4% | 63.8% |
